Shown are actives, neighbours in structure and some others; about 2.4% of the full set was active somewhere.
D2 ag-1 – D2 dopamine receptor (human) agonism | activation, % at 2 µM | HEK293 T-REx D2 cells, calcium flux agonist mode | P14416 | hit rate 0.53% among 340,000;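 active = activation over 3 SD above normal in the single-dose calcium agonist read, cut at about 30% in these data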; note: 0% is about no effect
Target sequence (P14416 whole entry, looked up): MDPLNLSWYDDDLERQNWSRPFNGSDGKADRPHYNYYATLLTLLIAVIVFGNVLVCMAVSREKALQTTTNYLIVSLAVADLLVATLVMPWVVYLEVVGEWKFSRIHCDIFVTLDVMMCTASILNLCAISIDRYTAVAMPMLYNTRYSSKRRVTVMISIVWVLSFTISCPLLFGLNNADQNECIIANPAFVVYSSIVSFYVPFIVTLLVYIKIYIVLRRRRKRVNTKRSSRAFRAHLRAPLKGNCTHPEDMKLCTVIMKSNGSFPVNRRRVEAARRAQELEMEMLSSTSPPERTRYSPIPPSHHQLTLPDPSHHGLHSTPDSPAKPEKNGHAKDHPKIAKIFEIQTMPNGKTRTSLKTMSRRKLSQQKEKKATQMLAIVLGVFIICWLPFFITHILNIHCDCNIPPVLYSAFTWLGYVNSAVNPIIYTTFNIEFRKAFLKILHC
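In this primary screen, compounds producing a positive calcium signal within 180 s of addition to tetracycline-induced, force-coupled HEK293 Trex D2 cells are flagged; cells are dye-loaded with a no-wash calcium kit beforehand.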
D2 ag-2 – activates the human D2 dopamine receptor; P14416; DiscoveRx PathHunter D2 beta-arrestin, luminescence, 90 min; 100% = 57 uM dopamine signal; activation, % (no concentration beside the values); hit rate 0.084% among 360,000; AID 624465; in the data active = activation above about 40%
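DiscoveRx PathHunter D2 beta-arrestin cells (2,100/well) attached overnight, then compound-stimulated 90 min at 37 C in HBSS/10 mM HEPES/0.1% Tween-20 buffer; beta-galactosidase complementation read by luminescence after 1 h at ambient temperature. Dopamine 57 uM final (EC100) as control.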
D2 PAM-1 – human D2 receptor positive allosteric modulation | potentiation, % (no concentration beside the values) | DiscoveRx D2 beta-arrestin cells, luminescence, 90 min; 100% = 57 uM dopamine signal | hit rate 0.23% among 360,000; in the data active = potentiation above about 50%
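PathHunter beta-arrestin assay in DiscoveRx D2 cells. Compounds were added with an EC20 of dopamine (50 nM final) for 90 min at 37 deg C. Luminescence was read 1 h after detection reagent, with 57 uM dopamine as the EC100 control.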
D2 antagonist – D2 dopamine receptor (human) antagonism | inhibition, % at 10 µM | hit rate 2% among 340,000 | HEK293 TREx D2 cells, calcium flux, dopamine EC80 | P14416; in the data active = inhibition above about 30%; inactive = below that, where a call was filed; note: 0% is about no effect
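Dopamine at EC80 is the agonist stimulus; test compounds precede it by 180 s. Calcium flux read kinetically in a force-coupled, inducible HEK293 T-REx D2 cell line.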
D2 PAM-2 – D2 dopamine receptor (human) potentiation | P14416 | HEK293 T-REx D2, calcium flux, EC20 dopamine potentiation | potentiation, % at 10 µM | hit rate 0.34% among 340,000 | AID 485347;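 active = potentiation over 3 SD above the plate norm, cut at about 30% in these data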; note: 0% is about no effect
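Using a no-wash calcium dye in inducible, force-coupled HEK293 Trex cells expressing D2, we tracked fluorescence each second for 180 s after compound, then for 180 s after EC20 dopamine to detect augmented signalling.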
Numbers without * were called inactive; ! = a repeat was not active.

`COc1cc(C(CCN2CCCC2)c2c(OC)cc(OC)c3ccc(=O)oc23)cc(OC)c1OC` (configuration not stated) gave D2 ag-1 0.4, D2 ag-2 0.7, D2 PAM-1 -15.8, D2 antagonist 33.0* and D2 PAM-2 -0.6.
Screening FC(F)(F)c1nnc2ccc(NCc3cccnc3)nn12 returned D2 ag-1 -1.8, D2 ag-2 -0.5, D2 PAM-1 -1.3, D2 antagonist -10.1 and D2 PAM-2 2.2.
`COc1ccc(N2CC(C(=O)Nc3nc4ccc(OC)cc4s3)CC2=O)cc1` (configuration not stated) gave D2 ag-1 0.6, D2 ag-2 -0.9, D2 PAM-1 1.2, D2 antagonist -11.8 and D2 PAM-2 1.5.
Screening Cc1ccc(CN2CCN(Cc3ccc(-n4cccn4)cc3)CC2CCO)cc1 (configuration not stated) returned D2 ag-1 -1.4, D2 ag-2 1.3, D2 PAM-1 -13.7, D2 antagonist -14.6 and D2 PAM-2 -17.9.
`Cc1ccc(-c2nc(CS(=O)CC(=O)NCCN(CC(C)C)CC(C)C)c(C)o2)cc1` (configuration not stated) gave D2 ag-1 -0.8, D2 ag-2 -1.2, D2 PAM-1 -3.5, D2 antagonist 1.2 and D2 PAM-2 105.9*.
Screening COc1ccc(CCNC(=O)c2n[nH]c3ccccc23)cc1 returned D2 ag-1 4.3, D2 ag-2 1.9, D2 PAM-1 1.3, D2 antagonist 41.8* and D2 PAM-2 -10.2.
Screening Cc1ccc(S(=O)(=O)c2nc(S(=O)(=O)c3ccc(C)cc3)c(NCCCOC(C)C)s2)cc1 returned D2 ag-1 0.8 and D2 PAM-2 6.3.
For COc1cc2c(cc1OC)CN(C(=O)Nc1ccccc1Cl)CC2 the results were D2 ag-1 0.9, D2 ag-2 -2.4, D2 PAM-1 0.1, D2 antagonist 34.7* and D2 PAM-2 -18.3.
COc1ccc(-c2noc(CNC(=O)c3ccco3)n2)cc1 was read as D2 ag-1 0.6 and D2 PAM-2 6.3.
For COc1ccc(-n2nc([N+](=O)[O-])c(=NCCc3ccc(Cl)cc3)n2O)cc1 the results were D2 ag-1 0.1, D2 ag-2 13.7, D2 PAM-1 87.3*, D2 antagonist -1.0 and D2 PAM-2 14.8.
For CC(=O)Nc1ccc(NC(=O)CSc2ccccn2)cc1 the results were D2 ag-1 -0.9, D2 ag-2 -1.1, D2 PAM-1 -10.3, D2 antagonist 0.6 and D2 PAM-2 5.3.
For O=C(c1ccco1)N1CCN(CCOc2ccc(F)cc2)CC1 the results were D2 ag-1 -2.2, D2 ag-2 10.0, D2 PAM-1 3.3, D2 antagonist -12.7 and D2 PAM-2 4.0.
`c1nc(NCC2(N3CCOCC3)CCCCC2)c2ccsc2n1` gave D2 ag-1 -1.9, D2 ag-2 -1.2, D2 PAM-1 -7.7, D2 antagonist -3.2 and D2 PAM-2 38.2*.
Screening CCOC(=O)CSc1nc2sc3c(c2c(=O)n1Cc1ccccc1)CC(C)CC3 (configuration not stated) returned D2 ag-1 1.1 and D2 PAM-2 0.7.
Screening COc1ccc(CCNC(=O)c2cc3c(=O)n(C)c4cc(Cl)ccc4c3s2)cc1OC returned D2 ag-1 0.4 and D2 PAM-2 -0.4.
Screening CCN(CC)c1ccc(CNS(=O)(=O)c2cc3c(cc2C)NC(=O)CO3)cc1 returned D2 ag-1 0.7 and D2 PAM-2 -2.7.
COC(=O)CN1C(=O)CSc2ccc(S(=O)(=O)Nc3cccc(C)c3)cc21 was read as D2 ag-1 0.1.
`Cc1nc2ccccc2c(=O)n1/N=C/c1ccccc1O` gave D2 ag-1 0.1, D2 ag-2 -7.3, D2 PAM-1 -4.2, D2 antagonist -15.1 and D2 PAM-2 -1.9.
`C/C(CC(=O)Nc1ccccn1)=N\NC(=O)c1ccccc1O` gave D2 ag-1 2.6, D2 ag-2 -6.4, D2 PAM-1 -13.3, D2 antagonist 46.9* and D2 PAM-2 3.3.
For COc1ccc(C(=O)N(Cc2sccc2C)C2CCS(=O)(=O)C2)cc1 (configuration not stated) the results were D2 ag-1 -0.8, D2 ag-2 2.9, D2 PAM-1 -14.3, D2 antagonist 37.8* and D2 PAM-2 0.0.

Screening data from PubChem.
